From PubChem BioAssay (Tox21) come the findings set out here.

Assay [1] deals with Retinoic acid receptor RXR-alpha (Homo sapiens) (UniProt P19793). Nature of the assay: qHTS assay to identify small molecule agonists of the RXR signaling pathway (AID 1159527; calls by dose curve; note: nearly all actives have a fitted effect of over 35% in size; note: potency is the fitted concentration of half-maximal effect). An outline of the steps: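 Read-out: beta-lactamase FRET ratio (405 nm excitation, 460 and 530 nm emission) after 2 hr substrate loading at room temperature. Cells were RXR-alpha-UAS-bla HEK 293T treated with compounds for 16 hr in 2% charcoal-stripped FBS medium.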
Background: In qHTS, concentration-response curves come from the screen itself.

The nature of assay [2]: qHTS assay to identify small molecule agonists of the RXR signaling pathway - cell viability counter screen (AID 1159529). Note: series mostly up to about 77 µM; nearly all actives have a fitted effect of over 50% in size. Put shortly: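 HEK 293T RXRa-bla cells, 2% CS-FBS; 5 h settle; cpd 16 h 37 C, 5% CO2; CellTiter-Glo 30 min RT, luminescence. Tetraoctyl ammonium bromide as positive control.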
The nature of assay [3]: qHTS assay to identify small molecule antagonists of the retinoid acid receptor (RAR) signaling pathway - cell viability counter screen (AID 1159551). Note: nearly all actives have a fitted effect of over 35% in size. Put shortly: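 Luminescent ATP quantitation (CellTiter-Glo) gave cell viability in C3RL4 cells exposed to test chemicals for 6 h at 37 C alongside 1 uM final retinol.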
Assay [4] in a line: qHTS assay to identify small molecule antagonists of the retinoic acid receptor (RAR) signaling pathway (AID 1159552; note: nearly all actives have a fitted effect of over 50% in size). Put shortly: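 Cells of the C3RL4 line were seeded, incubated overnight, then dosed with compounds in DMSO followed immediately by retinol (1 uM final). Six hours later luciferase detection reagent went in; signal was measured after 30 min at RT.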
Assay [5] in a line: qHTS assay to identify small molecule agonists of the retinoic acid receptor (RAR) signaling pathway (AID 1159553). Put shortly: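 Luminescence from a RARE-driven luciferase reporter in C3RL4 cells served as the read-out, measured after 30 min with detection reagent at room temperature. Compounds in DMSO were applied for 6 hr at 37 C following overnight seeding.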
Assay [6] is described as follows: qHTS assay to identify small molecule antagonists of the estrogen related receptor (ERR) signaling pathway from Tox21 library - cell viability counter screen (AID 1224834). Note: nearly all actives have a fitted effect of over 30% in size. An outline of the steps:
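Fluorescence from CellTiter-Fluor gives the viability read-out, taken 30 min after reagent addition. Before that, ERR cells seeded 6 h earlier were incubated with compounds for 17.5 h at 37 C.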

For assay [7], the target named is Luciferin 4-monooxygenase (Photinus pyralis) (UniProt P08659). Nature of the assay: qHTS assay to identify small molecule inhibitors of firefly luciferase (AID 1224835). Note: series mostly up to about 120 µM; nearly all actives have a fitted effect of over 25% in size. Put shortly:
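Quantitative HTS format; KM concentrations of both substrates. Purified P. pyralis FLuc activity quantified from luminescence images.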

Assay [8] in a line: qHTS assay to identify small molecule agonists of the constitutive androstane receptor (CAR) signaling pathway - cell viability counter screen (AID 1224836). Note: series mostly up to about 92 µM; nearly all actives have a fitted effect of over 45% in size. An outline of the steps:
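HepG2-CYP2B6-hCAR, 2500 cells/well, 4 h pre-incubation; cpd 15 conc + PK11195 0.75 uM final; 23 h, 37 C/5% CO2; CellTiter-Fluor, fluorescence.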

A short description of assay [9]: qHTS assay to identify small molecule antagonists of the constitutive androstane receptor (CAR) signaling pathway - cell viability counter screen (AID 1224837). Note: series mostly up to about 92 µM; nearly all actives have a fitted effect of over 45% in size. Put shortly: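 HepG2-CYP2B6-hCAR cells, 2500/well, 4 hr pre-incubation; compound titration, 15 conc.; CITCO 50 nM final; 23 hr, 37 C/5% CO2; CellTiter-Fluor, fluorescence intensity.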
Assay [10] has as its target Nuclear receptor subfamily 1 group I member 3 (Homo sapiens) (UniProt Q14994). Briefly: qHTS assay to identify small molecule antagonists of the constitutive androstane receptor (CAR) signaling pathway (AID 1224838).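 Note: HepG2 cells stably expressing hCAR with CYP2B6 luciferase reporter stimulated by CITCO; nearly all actives have a fitted effect of over 40% in size.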 Put shortly: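 HepG2-CYP2B6-hCAR cells; 4 h pre-incubation; cpd (15 conc) + CITCO 50 nM final; 24 h, 37 C/5% CO2; ONE-Glo, luminescence.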
Assay [11] is described as follows: qHTS assay to identify small molecule antagonists of the estrogen related receptor signaling pathway with the pleiotropic PPARgamma coactivator (PGC) from Tox21 10K library - cell viability counter screen (AID 1224840; active = well fitted cell-killing curve with a large enough effect in the repeat runs, not every such curve was filed as active; note: nearly all actives have a fitted effect of over 40% in size). Put shortly: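 PGC/ERR cells, 2,000/well; 6 h pre-incubation 37 C/5% CO2; cpd in DMSO via pin tool; 17.5 h 37 C; CellTiter-Fluor, 30 min; fluorescence.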

A short description of assay [12]: qHTS assay to identify small molecule antagonists of the estrogen related receptor signaling pathway with the pleiotropic PPARgamma coactivator (PGC) from Tox21 10K library (AID 1224841; call rule not given here; note: series mostly up to about 92 µM; actives are mostly falling curves and most rising ones were filed inactive; nearly all actives have a fitted effect of over 50% in size). Put shortly: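 PGC/ERR cell line, 2,000 cells/well; 6 h pre-incubation 37 C/5% CO2; compounds (DMSO) pinned in; 18 h, 37 C; One-Glo, 30 min RT; luminescence.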
Assay [13] is described as follows: qHTS assay to identify small molecule agonists of the estrogen related receptor signaling pathway with the pleiotropic PPARgamma coactivator (PGC) from Tox21 10K library (AID 1224842). Note: nearly all actives have a fitted effect of over 15% in size. Put shortly:
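PGC/ERR reporter cells (NTP line) were seeded 2,000 per well, rested 6 h at 37 C/5% CO2, then pin-dosed with compounds in DMSO for 18 h at 37 C; luciferase read by One-Glo luminescence after 30 min at room temperature.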

Assay [14] addresses Nuclear receptor subfamily 1 group I member 3 (Homo sapiens) (UniProt Q14994). Nature of the assay: qHTS assay to identify small molecule agonists of the constitutive androstane receptor (CAR) signaling pathway (AID 1224839).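 Note: HepG2 cells stably carrying human CAR and a CYP2B6 luciferase reporter; series mostly up to about 92 µM; nearly all actives have a fitted effect of over 15% in size.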 An outline of the steps: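 HepG2-CYP2B6-hCAR cells, 2500/well, 4 h pre-incubation; compounds 15 conc.; PK11195 0.75 uM final; 24 h, 37 C/5% CO2; ONE-Glo luciferase read.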

The nature of assay [15]: qHTS assay to identify small molecule antagonists of the estrogen related receptor (ERR) signaling pathway - cell viability counter screen (AID 1224818). Note: series mostly up to about 46 µM. Put shortly:
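Multiplexed counter screen to separate cytotoxic compounds from true ERR modulators. ERR cells received DMSO-dissolved compounds after a 6 h pre-incubation, were exposed 17.5 h at 37 C, then assayed with CellTiter-Fluor fluorescence.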

A short description of assay [16]: qHTS assay to identify small molecule antagonists of the estrogen related receptor (ERR) signaling pathway (AID 1224819;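 note: luminescence from an ERR-driven luciferase reporter measured with One-Glo reagent; series mostly up to about 46 µM; nearly all actives have a fitted effect of over 50% in size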). Put shortly:
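Seed ERR cells 2,000/well; rest 6 h at 37 C/5% CO2; pin compounds in DMSO; incubate 18 h at 37 C; add One-Glo; wait 30 min at room temperature; measure luminescence.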

Assay [17] can be described thus: qHTS assay to identify small molecule agonists of the estrogen related receptor (ERR) signaling pathway (AID 1224820). Put shortly: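 Quantitative HTS of the LOPAC library used NTP ERR reporter cells treated 18 h at 37 C. Signal is luminescence after One-Glo addition and a 30 min room-temperature incubation.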
Assay [18] can be described thus: qHTS assay to identify small molecule antagonists of the estrogen related receptor signaling pathway with the pleiotropic PPARgamma coactivator (PGC) cell viability counter screen (AID 1224822; note: series mostly up to about 46 µM). An outline of the steps: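 Cells: PGC/ERR, 2,000/well, 1536-well format. Pre-incubation 6 h, 37 C/5% CO2. Compound exposure 17.5 h, 37 C. Detection: CellTiter-Fluor, 30 min, fluorescence.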

The nature of assay [19]: qHTS assay to identify small molecule agonists of the estrogen related receptor signaling pathway with the pleiotropic PPARgamma coactivator (PGC) (AID 1224823). An outline of the steps:
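Cell-based luciferase assay in the NTP-supplied PGC/ERR line, 2,000 cells/well; 18 h compound exposure at 37 C, luminescence after One-Glo.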

The structures appear in SMILES notation. “And” between values parts separate entries of the source, which are not always exact repeats. Equal entries are not always repeated. Inconclusive results are not listed. The source holds several records for some structures; these can differ, active in one and inactive in another. The source made the active and inactive calls. Unless noted, calls come from the whole dose curve; as a rule, active = well fitted curve in the direction sought with a large enough effect in the repeat runs; inconclusive = weak or mixed curves; inactive = no such curve, though single readings can be large; an effect the other way counts as inactive or inconclusive.

Chain of Retinoic acid receptor RXR-alpha (Homo sapiens) (P19793 whole entry, looked up): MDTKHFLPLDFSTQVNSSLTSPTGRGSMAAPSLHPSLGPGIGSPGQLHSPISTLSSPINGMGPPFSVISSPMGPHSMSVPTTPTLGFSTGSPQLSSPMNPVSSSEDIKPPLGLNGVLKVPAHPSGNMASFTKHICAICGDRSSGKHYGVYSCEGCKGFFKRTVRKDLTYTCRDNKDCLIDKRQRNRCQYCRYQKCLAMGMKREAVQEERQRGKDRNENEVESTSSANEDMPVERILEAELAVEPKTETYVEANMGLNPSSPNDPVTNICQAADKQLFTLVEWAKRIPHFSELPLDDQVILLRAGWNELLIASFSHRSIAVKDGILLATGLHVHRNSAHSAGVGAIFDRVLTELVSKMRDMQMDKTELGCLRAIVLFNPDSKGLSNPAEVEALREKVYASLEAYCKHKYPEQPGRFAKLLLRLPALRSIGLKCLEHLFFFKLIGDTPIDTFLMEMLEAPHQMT
Chain of Luciferin 4-monooxygenase (Photinus pyralis) (P08659 whole entry, looked up): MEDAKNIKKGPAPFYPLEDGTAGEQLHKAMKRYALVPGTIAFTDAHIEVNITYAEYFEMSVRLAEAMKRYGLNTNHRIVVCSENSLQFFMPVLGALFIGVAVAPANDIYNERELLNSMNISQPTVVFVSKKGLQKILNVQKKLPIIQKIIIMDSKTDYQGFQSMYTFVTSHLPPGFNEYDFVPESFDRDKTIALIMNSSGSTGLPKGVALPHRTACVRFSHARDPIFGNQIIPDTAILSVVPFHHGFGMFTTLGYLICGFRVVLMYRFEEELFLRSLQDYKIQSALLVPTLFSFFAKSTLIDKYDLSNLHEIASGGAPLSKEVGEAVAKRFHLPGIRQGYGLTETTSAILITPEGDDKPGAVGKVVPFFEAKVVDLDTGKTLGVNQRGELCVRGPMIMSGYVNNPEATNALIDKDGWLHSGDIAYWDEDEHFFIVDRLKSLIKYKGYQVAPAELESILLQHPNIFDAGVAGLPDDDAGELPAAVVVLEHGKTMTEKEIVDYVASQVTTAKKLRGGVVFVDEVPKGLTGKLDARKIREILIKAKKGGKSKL
Chain of Nuclear receptor subfamily 1 group I member 3 (Homo sapiens) (Q14994 whole entry, looked up): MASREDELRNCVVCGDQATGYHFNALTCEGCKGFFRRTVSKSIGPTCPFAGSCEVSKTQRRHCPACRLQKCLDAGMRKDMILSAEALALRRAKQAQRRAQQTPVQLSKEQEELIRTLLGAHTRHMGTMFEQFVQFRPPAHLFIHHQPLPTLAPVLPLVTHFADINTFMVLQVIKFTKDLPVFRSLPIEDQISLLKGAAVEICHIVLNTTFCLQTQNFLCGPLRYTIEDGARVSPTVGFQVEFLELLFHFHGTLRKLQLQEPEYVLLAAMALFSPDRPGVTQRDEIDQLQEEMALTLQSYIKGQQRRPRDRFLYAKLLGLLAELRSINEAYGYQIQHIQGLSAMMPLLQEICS

For the compound `O=C(c1ccccc1)C(O)c1ccccc1` (stereo unspecified), the Potency entry in [1] is “inactive and 38.9 µM (active)”. In addition, the Potency result in [2], in assay [4], in assay [6], in assay [7], in assay [8] and in assay [9] was “inactive” each time. Besides, the Potency entry in assay [10] and in [11] was “inactive” throughout. Further, the call in assay [3] and in assay [5] was inactive.
With `Nc1ccc(S(=O)(=O)Nc2nccs2)cc1`, the Potency in [1] is 19.6 µM (active) and inactive. The Potency entry in assay [2], in assay [4], in [6], in assay [7], in [8] and in assay [9] was “inactive” in each case. Further, the Potency entry in [11], in assay [12] and in [13] was “inactive” throughout. The result in [3] and in [5] was inactive.
With `CCOc1ccc(NC(=O)CC(C)O)cc1` (stereo unspecified), the Potency entry in assay [1], in [2], in assay [4], in [6], in [7] and in assay [8] was “inactive” in each case. The Potency result in assay [9] and in [11] was “inactive” throughout. Further, the call in assay [3] and in assay [5] was inactive.
Take `CC(O)CN(CCN(CC(C)O)CC(C)O)CC(C)O` (stereo unspecified): the Potency result in [1], in assay [2], in [4], in assay [6], in assay [7] and in [8] was “inactive” each time. Further, the Potency result in [9], in assay [10], in assay [14] and in [11] was “inactive” each time. Besides, the compound was classed as inactive in assay [3] and in assay [5].
`O=c1ccc2ccccc2o1`: the Potency entry in assay [1], in [2], in assay [4], in assay [6], in assay [7] and in assay [8] was “inactive” throughout. In addition, the Potency result in assay [9], in [10], in assay [14] and in [11] was “inactive” each time. For the same compound, the call in assay [3] and in assay [5] was inactive.
On to `Cc1ccc(S(=O)(=O)NC(=O)NN2CCCCCC2)cc1`, for which the Potency result in assay [1], in assay [2], in assay [4], in assay [17], in assay [19] and in [6] was “inactive” in each case. The Potency result in [7], in [8], in assay [9], in assay [10], in assay [11] and in assay [12] was “inactive” each time. Further, the Potency entry in assay [13] was “inactive”. The compound was classed as inactive in assay [3], in assay [5], in [15], in assay [16] and in assay [18].
`CCCCC(CC)COC(=O)/C=C/c1ccc(OC)cc1` (stereo unspecified): the Potency entry in assay [1], in assay [2], in [4], in assay [6], in assay [7] and in [8] was “inactive” in each case. Also, the Potency result in assay [9], in [10], in assay [14], in assay [11], in [12] and in assay [13] was “inactive” throughout. Besides, the outcome in assay [3] and in assay [5] was inactive.
Take `Nc1ccc(C(=O)O)cc1`: the Potency entry in assay [1], in assay [2], in assay [4], in assay [6], in assay [7] and in assay [8] was “inactive” throughout. Besides, the Potency result in assay [9], in assay [10], in assay [14] and in assay [11] was “inactive” throughout. In addition, the outcome in assay [3] and in assay [5] was inactive.
As to `Nc1ccc(S(=O)(=O)c2ccc(N)cc2)cc1`, the Potency result in assay [1], in assay [2], in [4], in assay [6], in assay [7] and in [8] was “inactive” throughout. Further, the Potency result in assay [9] and in [11] was “inactive” each time. Moreover, the compound was called inactive in assay [3] and in [5].
